Test systems include NCI-H23 lung; NCI-H226 lung; NCI-H322M lung; HOP-62 NSCLC; NCI-H460 lung; HOP-92 NSCLC; NCI-H522 lung; A549/ATCC NSCLC; 786-0 renal; COLO 205 colon; DU-145 prostate; K-562 leukemia; MALME-3M melanoma; MDA-MB-231 breast; RXF 393 renal; SF-268 CNS; SF-295 CNS; SF-539 CNS; UACC-257 melanoma; M14 melanoma.
Holding throughout (test): NCI-60 one-dose screen, 48 h (100 = growth as untreated, 0 = no growth, -100 = all killed)
Conditions in all cases: 10 µM unless noted

Compounds without any hit were thinned out: in the full panel of roughly 83,000, 20% have a hit.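 Cells were grown in 96-well plates and exposed to the test compound at a single concentration for 48 hours; results are reported as percent growth, with values below 10 considered active.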 Unmarked numbers belong to inactive results. Activity calls are given as the source filed them.

For the compound `Clc1ccc2c(NCCNC34CC5CC(CC(C5)C3)C4)ccnc2c1`, the growth in the assay with NCI-H23 lung is -73.2% (active); in the assay with NCI-H226 lung, -24.4% (active); in the assay with NCI-H322M lung, -61.7% (active); in the assay with HOP-62 NSCLC, -76.7% (active); with NCI-H460 lung, -63.1% (active); in the assay with HOP-92 NSCLC it was -64.7% (active). Further, the growth in the assay with NCI-H522 lung is -76.7% (active); in the assay on A549/ATCC NSCLC, -33% (active); in the assay with 786-0 renal, -79.8% (active); with COLO 205 colon, -58.1% (active); with DU-145 prostate, -42.7% (active); with K-562 leukemia it was 2.05% (active). Besides, the growth is -80.4% (active) with MALME-3M melanoma; -72.1% (active) with MDA-MB-231 breast; -86.4% (active) in the assay with RXF 393 renal; -62.2% (active) with SF-268 CNS; -90.9% (active) in the assay with SF-295 CNS; -89.7% (active) in the assay on SF-539 CNS. The values for the growth with UACC-257 melanoma and in the assay with M14 melanoma were -66.3% (active) and -83.5% (active), respectively.
`C/C(=N\Nc1ccc(C(=O)O)cc1)c1cnn(-c2cc(=O)[nH]c3ccc(C)cc23)c1C`: the growth in the assay on NCI-H23 lung was 106%; in the assay on NCI-H226 lung, 90.1%; in the assay on NCI-H322M lung, 98.2%; in the assay on HOP-62 NSCLC, 93.1%; in the assay on NCI-H460 lung it was 109%; in the assay with HOP-92 NSCLC, 6.13% (active). In addition, the growth with NCI-H522 lung was 89.4%; with A549/ATCC NSCLC, 104%; in the assay with 786-0 renal it was 93.2%; in the assay on COLO 205 colon it was 118%; in the assay with DU-145 prostate, 107%; in the assay on K-562 leukemia, 101%. Further, the growth in the assay with MALME-3M melanoma is 83.3%; with MDA-MB-231 breast, 91.1%; in the assay with RXF 393 renal, 93.7%; in the assay on SF-268 CNS it was 97.2%; with SF-295 CNS, 95.5%; in the assay with SF-539 CNS, 101%. Also, the figures for the growth in the assay on UACC-257 melanoma and with M14 melanoma were 106% and 96.3%, respectively.
As for `CCCn1c(NC(=O)c2cccc(C(N)=O)c2)nc2cc(CN3CCCCC3)ccc21`, the growth in the assay on NCI-H23 lung is 88.1%; in the assay on NCI-H226 lung, 101%; with NCI-H322M lung, 92%; in the assay with HOP-62 NSCLC it was 95.8%; with NCI-H460 lung, 101%; in the assay on HOP-92 NSCLC, 84.8%. Besides, the growth is 83.1% with NCI-H522 lung; 95.7% in the assay on A549/ATCC NSCLC; 9.97% (active) with 786-0 renal; 88.7% in the assay with COLO 205 colon; 103% in the assay on DU-145 prostate; 72.3% in the assay on K-562 leukemia. The growth is 98% with MALME-3M melanoma; 142% with MDA-MB-231 breast; 64.5% in the assay on RXF 393 renal; 111% in the assay with SF-268 CNS; 107% in the assay on SF-295 CNS; 107% in the assay on SF-539 CNS. Moreover, the growth in the assay with UACC-257 melanoma was 113%; in the assay with M14 melanoma it was 13.8%.
For the compound `COc1cccc(NC(=O)c2ccc(NC(=O)CCl)s2)c1`, the growth was 11.9% in the assay with NCI-H23 lung; 61.5% with NCI-H226 lung; 101% with NCI-H322M lung; 64.2% in the assay with HOP-62 NSCLC; 12.1% with NCI-H460 lung; 85.9% in the assay on HOP-92 NSCLC. For the same compound, the growth in the assay on NCI-H522 lung was -79.7% (active); with A549/ATCC NSCLC, 39.7%; with 786-0 renal, -86.8% (active); in the assay with COLO 205 colon, 40.2%; in the assay on DU-145 prostate it was 88.1%; in the assay on K-562 leukemia, 4.03% (active). For the same compound, the growth with MALME-3M melanoma is 45.5%; in the assay with MDA-MB-231 breast, -26.5% (active); in the assay on RXF 393 renal it was 56.9%; with SF-268 CNS, 45.7%; with SF-295 CNS it was 65.4%; in the assay on SF-539 CNS it was 38.4%. Further, the growth in the assay with UACC-257 melanoma is 27.7%; in the assay on M14 melanoma, 14.2%.
Consider `O=C(Cc1c(-c2cccc([N+](=O)[O-])c2)n(-c2ncnc3c2c(-c2ccccc2)c(-c2ccccc2)n3Cc2ccccc2)[nH]c1=O)c1ccc(Cl)c(Cl)c1`, for which the growth in the assay on NCI-H23 lung was 16.1%; with NCI-H226 lung it was 39%; in the assay with NCI-H322M lung, 79.1%; in the assay on HOP-62 NSCLC it was 44.9%; in the assay with NCI-H460 lung it was 33.9%; in the assay with HOP-92 NSCLC, -2.08% (active). The growth in the assay with NCI-H522 lung was 7.22% (active); with A549/ATCC NSCLC it was 45%; in the assay on 786-0 renal, 63.4%; in the assay on COLO 205 colon it was 60.2%; in the assay with DU-145 prostate, 51%; in the assay on K-562 leukemia, 17.6%. The growth in the assay on MALME-3M melanoma was -3.97% (active); with MDA-MB-231 breast it was 37.4%; in the assay with RXF 393 renal, 44.9%; in the assay with SF-268 CNS, 62.3%; in the assay on SF-295 CNS, 12.2%; in the assay on SF-539 CNS, 60.7%. In addition, the values for the growth in the assay with UACC-257 melanoma and with M14 melanoma were 30.9% and 32.6%, respectively.
With `COc1ccc(-c2nnc3c(/C=C/c4ccc(Br)cc4)nc4ccccc4n23)cc1`, the growth in the assay with NCI-H23 lung was 29.9%; with NCI-H226 lung, 96.7%; in the assay on NCI-H322M lung it was 96.5%; in the assay on HOP-62 NSCLC it was 104%; in the assay with NCI-H460 lung, 67.6%; in the assay with HOP-92 NSCLC it was 35.6%. Moreover, the growth in the assay on NCI-H522 lung was -79.9% (active); with A549/ATCC NSCLC it was 75.8%; in the assay with 786-0 renal, -41.8% (active); in the assay on COLO 205 colon, -53% (active); in the assay with DU-145 prostate, 53.6%; in the assay with K-562 leukemia, 10.6%. Further, the growth is -39.4% (active) in the assay on MALME-3M melanoma; 81.9% in the assay with MDA-MB-231 breast; -2.19% (active) in the assay on RXF 393 renal; 87.4% with SF-268 CNS; 87.4% with SF-295 CNS; 23.8% in the assay with SF-539 CNS. The growth in the assay on UACC-257 melanoma is 70.9%; with M14 melanoma, -19.8% (active).
On to `COc1ccc(C2=NN(C(=O)[C@H]3[C@@H](c4ccco4)c4sc(=O)[nH]c4S[C@@H]3C)C(c3ccc4ccccc4c3)C2)cc1` (stereo not given in full), for which the growth in the assay with NCI-H23 lung is 33.8%; in the assay with NCI-H226 lung, 29.3%; in the assay on NCI-H322M lung, 49.1%; in the assay on HOP-62 NSCLC, 59.7%; in the assay with NCI-H460 lung, 23.8%; with HOP-92 NSCLC, 29.1%. Moreover, the growth in the assay on NCI-H522 lung was 4.06% (active); with A549/ATCC NSCLC, 17.6%; with 786-0 renal, 44.6%; with COLO 205 colon, 7.92% (active); with DU-145 prostate, 62.7%; with K-562 leukemia, 16%. The growth in the assay with MALME-3M melanoma is 50.6%; in the assay with MDA-MB-231 breast it was 47.5%; with RXF 393 renal, 11.2%; with SF-268 CNS it was 45.3%; in the assay with SF-295 CNS it was 38.6%; in the assay with SF-539 CNS it was 28.6%. Further, the growth in the assay with UACC-257 melanoma is 43.2%; in the assay on M14 melanoma it was 24.1%.

The values are drawn from PubChem BioAssay (NCI).
